# Measurements published in the supplement of paper PMC7411054.
# Tests used:
# Settings in all cases: treatment time: 24 h
# [1] = test system: A549-ACTB-RAB5A; experiment: phenotypically active (imaging signature differs from DMSO and reproducible) at any of 0.3-9 uM (binary (1 = active, 0 = inactive)); higher = active
# How it was run: (§1)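 After 24 h at 0.3, 1, 3 or 9 µM, with four wells per treatment, fifteen gene-edited A549, HepG2 and WPMY1 reporter lines carrying BFP, GFP and RFP/FusionRed were imaged live. Each well's live-cell features were expressed relative to solvent control wells. Deviation required ≥3 of 4 wells past the 95th percentile of control Euclidean distances, and reproducibility a median replicate Pearson correlation over the 95th percentile of non-replicates. Phenotypic activity rested on both.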
# [2] = test system: A549-CANX-COX4; experiment: as above
# How it was run: as §1
# [3] = test system: A549-GM130-SQSTM1; experiment: as above
# How it was run: as §1
# [4] = test system: A549-TP53BP1-CLTA; experiment: as above
# How it was run: as §1
# [5] = test system: A549-TUBA1B-RELA; experiment: as above
# How it was run: as §1
# [6] = test system: HepG2-ACTB-RAB5A; experiment: as above
# How it was run: as §1
# [7] = test system: HepG2-CANX-COX4; experiment: as above
# How it was run: as §1
# [8] = test system: HepG2-GM130-SQSTM1; experiment: as above
# How it was run: as §1
# [9] = test system: HepG2-TP53BP1-CLTA; experiment: as above
# How it was run: as §1
# [10] = test system: HepG2-TUBA1B-RELA; experiment: as above
# How it was run: as §1
# [11] = test system: WPMY1-ACTB-RAB5A; experiment: as above
# How it was run: as §1
# [12] = test system: WPMY1-CANX-COX4; experiment: as above
# How it was run: as §1
# [13] = test system: WPMY1-GM130-SQSTM1; experiment: as above
# How it was run: as §1
# [14] = test system: WPMY1-TP53BP1-CLTA; experiment: as above
# How it was run: as §1
# [15] = test system: WPMY1-TUBA1B-RELA; experiment: as above
# How it was run: as §1
# [16] = test system: A549-ACTB-RAB5A; experiment: lowest phenotypically active concentration; higher = less potent
# How it was run: as §1
# [17] = test system: A549-CANX-COX4; experiment: as above
# How it was run: as §1
# [18] = test system: A549-GM130-SQSTM1; experiment: as above
# How it was run: as §1
# [19] = test system: A549-TP53BP1-CLTA; experiment: as above
# How it was run: as §1
# [20] = test system: A549-TUBA1B-RELA; experiment: as above
# How it was run: as §1
Compound,phenotypically active [1],phenotypically active [2],phenotypically active [3],phenotypically active [4],phenotypically active [5],phenotypically active [6],phenotypically active [7],phenotypically active [8],phenotypically active [9],phenotypically active [10],phenotypically active [11],phenotypically active [12],phenotypically active [13],phenotypically active [14],phenotypically active [15],lowest phenotypically active concentration [16] [µM],lowest phenotypically active concentration [17] [µM],lowest phenotypically active concentration [18] [µM],lowest phenotypically active concentration [19] [µM],lowest phenotypically active concentration [20] [µM]
Oc1cc(O)c2c(c1)O[C@H](c1ccc(O)c(O)c1)[C@@H](O)C2 [Epicatechin-(-)],0 (inactive),0 (inactive),0 (inactive),0 (inactive),0 (inactive),0 (inactive),0 (inactive),0 (inactive),0 (inactive),0 (inactive),0 (inactive),0 (inactive),0 (inactive),0 (inactive),0 (inactive),–,–,–,–,–
FC(F)(F)c1ccc(/C=C/c2nc(COc3ccc(CCCCn4ccnn4)cc3)co2)cc1,1 (active),1 (active),1 (active),1 (active),1 (active),1 (active),1 (active),1 (active),1 (active),1 (active),0 (inactive),0 (inactive),0 (inactive),0 (inactive),0 (inactive),≤ 0.3,≤ 0.3,≤ 0.3,≤ 0.3,≤ 0.3
O=c1ncn2nc(Sc3ccc(F)cc3F)ccc2c1-c1c(Cl)cccc1Cl,1 (active),0 (inactive),0 (inactive),0 (inactive),0 (inactive),0 (inactive),0 (inactive),0 (inactive),0 (inactive),0 (inactive),0 (inactive),0 (inactive),0 (inactive),0 (inactive),0 (inactive),9,–,–,–,–
COc1cc2ncnc(Nc3ccc(O)c(Br)c3)c2cc1OC,1 (active),1 (active),1 (active),1 (active),1 (active),1 (active),1 (active),1 (active),1 (active),1 (active),1 (active),1 (active),1 (active),1 (active),0 (inactive),1,3,3,1,3
COc1ccc2c(NC(=O)Nc3cccc(C(F)(F)F)n3)ccnc2c1,1 (active),1 (active),1 (active),1 (active),1 (active),1 (active),1 (active),1 (active),1 (active),1 (active),1 (active),1 (active),1 (active),1 (active),0 (inactive),≤ 0.3,9,3,9,3
